# From PubChem BioAssay AID485364 (National Center for Advancing Translational Sciences (NCATS), 2010)
# The campaign covered roughly 360,000 compounds. About 11,000 (3.1%) were called active. Not shown: some 4% with an inconclusive outcome. This is one part of a sample in which actives are shown more often than they occur. Values without a mark were called inactive. Calls follow the shape of the dose curve; as a rule, active = well fitted inhibition curve with a large enough effect; inconclusive = small, poorly fitted or top-dose-only effect; inactive = no such curve, though single readings can be large or run the other way.
# Target: Schistosoma mansoni thioredoxin glutathione reductase (TGR) (UniProt Q962Y6)
# Assay: qHTS Assay for the Inhibitors of Schistosoma Mansoni Peroxiredoxins; also: nearly all actives have a fitted effect of over 60% in size
# Conditions: purified TGR, DTNB reduction, TNB absorbance 405 nm; series mostly up to 114 µM; activity change, negative = inhibition: at the top concentration
# Description: Schistosomiasis is a major neglected tropical disease that currently affects over 200 million. It is caused by different species of flatworms, such as Schistosoma mansoni. Over the last century, drugs to treat the disease have evolved from potassium antimonyl tartrate, artemisinin, oxamniquine, to praziquantel, with praziquantel remaining the universally-used single drug of choice over the past three decades. However, transmission rates have changed little with praziquantel, and there is evidence for the development of drug resistant parasites. Because there is currently no suitable alternative therapy available, there is an urgent need to identify new targets and drugs for schistosomiasis treatment. Thioredoxin glutathione reductase (TGR), one uniquely positioned S. mansoni enzyme, has been identified as a major component of the worms' distinct and compressed antioxidant "firewall". TGR is a multifunctional enzyme that catalyzes the interconversion between reduced and oxidized forms of both glutathione (GSH) and thioredoxins, thus making it an attractive new antiparasitic target. Recently, a quantitative high-throughput screen of the NIH Molecular Libraries Small Molecule Repository (MLSMR, ~71K at the time of the screen in 2007) was performed using an assay that targeted both TGR and peroxiredoxin2 (Prx2, an H2O2-reducing enzymatic component of the S. mansoni redox "firewall") by following the decrease of NADPH fluorescence. […] Additional mechanistic link between exogenous NO donation and parasitic injury for the oxadiazole-2-oxide class of compounds was also expanded and better defined. Although the screen addressed both TGR and Prx2, the assay required post-screen target deconvolution for further characterization of the actives. In addition, the fluorescence assay was also subject to fluorescence interference from compound library members. We have developed a 1536-well-based kinetic HTS assay to address TGR alone. The assay followed the reduction of 5, 5'-dithiobis (2-nitrobenzoic acid) (DTNB) (Ellman's reagent) by NADPH and measured the increase in absorbance at 412 nm of the reaction product, TNB. […] This assay format can be used to screen the current MLSMR collection (with >300K compounds available) to find novel TGR inhibitors. Furoxan is a good choice to serve as a positive control in the primary HTS assay.
# Three microliters of reagents (100 uM NADPH and 20 nM TGR or 100 uM NADPH as no-enzyme control) were dispensed into 1,536-well black clear-bottomed plates. Compounds (23 nL) were transferred via Kalypsys pin tool equipped with 1536-pin array (10 nL slotted pins, V&P Scientific, San Diego, CA). The plates were then be incubated for 15 min at room temperature, and 1 uL aliquot of 500 uM NADPH were added, immediately followed by a 1 uL aliquot of 15 mM DTNB to start the reaction. The plate was transferred to a ViewLux high-throughput CCD imager (Perkin-Elmer, Wellesley, MA) where kinetic measurements of the TNB absorbance were acquired using a 405 excitation filter. Throughout the screen, reagent bottles and all liquid lines were made light-tight to minimize reagent degradation. All screening operations were performed on a fully integrated robotic system (Kalypsys, San Diego, CA) containing one RX-130 and two RX-90 anthropomorphic robotic arms (Staubli, Duncan, SC). Library plates were screened starting from the lowest and proceeding to the highest concentration, and a "double-dipping" step of the highest concentration was required to access higher concentrations of compounds. Vehicle-only plates, with DMSO being pin-transferred to the entire column 5-48 compound area, were inserted uniformly at the beginning and the end of each library in order to monitor for and record any shifts in the background, which can be affected by reagent dispensers or loss in enzyme activity overtime. […]
# % is scaled to controls: 0 for no effect and ±100 for the full control effect; potency is read from the fitted curve at half-maximal effect.
SMILES,"activity change, negative = inhibition",Potency
Cc1ccc(Cl)cc1NC(=O)Cc1ccc(-n2c(C)nc3cccnc32)cc1,-13.5%,
O=C1CC(Sc2ncn[nH]2)C(=O)N1c1ccccc1 (stereo unspecified),,0.501 µM (active)
CNc1ccc(-c2nc(-c3ccco3)no2)cc1[N+](=O)[O-],11.9%,
NC(=O)CC[C@@H]1NC(=O)[C@H](CO)NC(=O)c2cc([N+](=O)[O-])cc(I)c2NCC[C@@H](C(N)=O)NC1=O,-32.7%,
Cc1nc2ccccc2c(-c2ccccc2)c1C(=O)c1ccccc1,-13.7%,
CCOc1ccc(N(Cc2ccccc2)C(=O)c2nc(S(C)(=O)=O)ncc2Cl)cc1,,8.91 µM (active)
NC(=O)C1=C[C@H](c2csc3ccccc23)C[C@H](OCc2ccc(CO)cc2)O1,-2.62%,
CNc1nnc(-c2ccco2)s1,0.0938%,
CC(=O)N1CCN(C(=O)c2cc(-c3ccc(C)o3)nc3ccccc23)CC1,-8.9%,
CCOC(=O)/C=C/C(=O)OCC(=O)NC(c1ccccc1)c1ccccc1,,15.8 µM (active)
CCOC(=O)c1cc2c(=O)n3ccccc3nc2n(CC2CCCO2)c1=NC(=O)c1ccccc1F (stereo unspecified),-6.92%,
COC(=O)CN1C(=S)N(c2ccccc2)C(=O)C1CC(=O)Nc1ccc(Cl)cc1 (stereo unspecified),-0.808%,
CCCCCn1c(=O)[nH]c2cc(C(=O)Nc3ccc(F)cc3)ccc2c1=O,15.7%,
CCOC(=O)c1cc(C)nc(S(C)(=O)=O)c1C#N,,35.5 µM (active)
Cc1ccc(C)c(N2CCN(c3ccc4cc(S(=O)(=O)N5CCC(C)CC5)ccc4n3)CC2)c1,3.72%,
COC(=O)c1c(C)[nH]c(C(=O)/C=C/c2ccc(Cl)cc2)c1C,-5.56%,
c1ccc(C2=Nc3cccc4cccc(c34)N2)cc1,,35.5 µM (active)
CCOC(=O)C(=Cc1ccccc1OC)C(=O)OCC,,28.2 µM (active)
COc1ccc(NC(=O)COCc2cc(-c3ccco3)on2)cc1,0.166%,
Cc1ccc(Cl)cc1N1CCN(C(=O)c2cnc3c(-c4ccc(F)cc4)c(C)nn3c2C)CC1,-1.63%,
Cc1onc(-c2ccc(F)cc2F)c1C(=O)Nc1cccc(C(F)(F)F)c1,0.861%,
C=CCn1c(SCC(=O)NCc2ccccc2)nnc1-c1cc(Br)ccc1O,-22.8%,
O=C(NC(=S)Nc1ccc(Cl)c(C(=O)O)c1)c1cncc(Br)c1,,12.6 µM (active)
Cc1cc(C)c2[nH]c(=O)c(C(c3nnnn3Cc3ccc4c(c3)OCO4)N3CCCC3)cc2c1 (stereo unspecified),,15.8 µM (active)
C[C@@H](NC(=O)OC(C)(C)C)c1nnc(S(=O)(=O)Cc2ccccc2)o1,,0.794 µM (active)
COc1ccc(NS(=O)(=O)c2cc3c4c(c2)CC(=O)N4CCC3)cc1Cl,-0.0014%,

SMILES,"activity change, negative = inhibition",Potency
Cc1oc2cc(Br)c(O)c(Br)c2c1C(=O)c1ccccc1,,15.8 µM (active)
O=C(c1cc(-c2ccc(Cl)s2)nc2ccccc12)N1CCOCC1,-7.38%,
Cc1csc2nc(COC(=O)c3ccc(NC(=O)COc4ccccc4F)cc3)cc(=O)n12,2.87%,
Cc1cccc(NC(=O)Cn2nc(-c3ccc(Cl)cc3)c3ccccc3c2=O)c1,9.04%,
Cc1ccccc1-n1c(C)cc(/C=C2\NC(=O)NC2=O)c1C,-28.2%,
COc1ccc(S(=O)(=O)NCCSc2nnnn2-c2ccccc2)cc1,1.78%,
O=C(NCCCN1CCOCC1)c1ccc2c(c1)N(Cc1cccc(F)c1)C(=O)c1ccccc1S2,,22.4 µM (active)
Cc1ccccc1NC(=O)Cn1c(=O)n(CCc2ccccc2)c(=O)c2ccccc21,8.99%,
CCOc1cnc(-c2c(-c3ccccc3Cl)noc2C)o1,-5.55%,
CC1CCN(C(=O)Cn2c(=O)n(-c3ccc(Cl)cc3)c(=O)c3c4c(sc32)CCC4)CC1,-2.87%,
CSc1ccc(CCNC(=O)c2ccc3c(c2)nc2n3CCOC2)cc1,-0.625%,
CCOC(=O)CC1=CC(=O)Nc2ccccc2N1,0%,
COc1cccc(-n2ccn(CC(=O)NCc3ccc(C)cc3)c(=O)c2=O)c1,3.55%,
O=C(CSc1nc(=O)[nH]c2c1CCCC2)Nc1cc(C(F)(F)F)ccc1Cl,-0.322%,
O=S(=O)(NCCS(=O)(=O)N1CCN(c2ccccc2)CC1)c1ccc(Cl)cc1,-1.31%,
Cc1cc(C)nc(NS(=O)(=O)c2ccc(NC(=O)c3cc(=O)c4ccc(C)c(C)c4o3)cc2)n1,8.3%,
COC(=O)C1=NN(c2ccccc2)C2C(=O)N(c3ccccc3OC)C(=O)C12 (stereo unspecified),2.8%,
Cc1ccc(-n2nc(CO)c(C(=O)NCCc3ccccc3)n2)cc1,0.121%,
Cc1ccc(C2CCN(C(=O)c3cnn(-c4ccccc4Cl)c3C3CCN(C(=O)OC(C)(C)C)CC3)C2)cc1 (stereo unspecified),-6.14%,
COc1ccc(OC)c(NC(=O)CSC2=Nc3ccccc3C3=NC(CC(=O)NCCc4ccccc4)C(=O)N23)c1 (stereo unspecified),-2.58%,
CN(CCOc1ccccc1)C(=O)c1cc(COc2c(F)cccc2F)on1,-0.798%,
C/C(=C\c1ccco1)C1Nc2cccc3cccc(c23)N1,,3.55 µM (active)
CCOc1cc(NS(=O)(=O)c2ccc(OC)cc2)c(OCC)cc1NC(C)=O,0%,
CC(C)c1ccc(O)c(CN2CCN(c3ccccc3)CC2)c1,4.78%,
Cc1ccc(-c2cc(C(F)(F)F)c(C#N)c(SCC(=O)Nc3ccccc3)n2)cc1,6.14%,
COCCn1c(SCC(=O)c2cc(C)ccc2C)nc2cc(C(=O)NC3CCCC3)ccc2c1=O,-1.98%,

SMILES,"activity change, negative = inhibition",Potency
COC(=O)c1cc(NC(=O)CCS(=O)(=O)c2cc(Br)cc3c2N(C(=O)C2CC2)CC3)cc(C(=O)OC)c1,-9.74%,
CCNC(=S)N1CCN(CCN=CC2=C(O)CC(C)(C)CC2=O)CC1,-20.2%,
Cc1cc(C)n(CCNC(=O)CC2C(=O)NCCN2Cc2ccc(C)o2)n1 (stereo unspecified),,39.8 µM (active)
Cc1cc(Cl)ccc1N1C(=O)CC(SCCC(=O)O)C1=O (stereo unspecified),,39.8 µM (active)
Cc1ccccc1NC(=O)Cn1c(=O)n(CCCCC(=O)NCc2ccccc2Cl)c(=O)c2ccccc21,14.5%,
COc1ccc(CCN2C(=O)N(c3cccc(OC)c3)C(=O)C2CC(=O)Nc2ccccc2)cc1 (stereo unspecified),2.12%,
COc1ccc(N2CCN(c3cc(C)nc4nncn34)CC2)cc1,0.741%,
CCCn1ccc2c(OCC(=O)NCc3ccc(F)cc3)cccc2c1=O,10.9%,
CCC(c1nnnn1C1CCCC1)N(Cc1cccs1)Cc1cc2cccc(C)c2[nH]c1=O (stereo unspecified),3.03%,
CSc1nc(-c2ccccc2Cl)nc2c1Cc1c(CO)cnc(C)c1O2,-22.1%,
CCN1CCN(c2cc(C)c3cc(NC(=O)c4cc(Cl)ccc4OC)ccc3n2)CC1,2.25%,
CCN(CC)c1ccc(NC(=O)CN2CCN(CC(=O)Nc3ccc(Cl)cc3)CC2)cc1,0.407%,
O=C(CC1C(=O)NCCN1Cc1ccc(-c2ccccc2)cc1)NCC1CCOCC1 (stereo unspecified),-27.6%,
CCC(=O)N1CCc2cc(Br)cc(S(=O)(=O)NCc3ccc(Cl)cc3)c21,1.1%,
CN(Cc1ccccc1)c1ncnc2onc(-c3ccc(F)cc3)c12,1.52%,
CCOC(=O)c1c(S(=O)(=O)NCC(=O)Nc2ccc(Cl)c(C(F)(F)F)c2)c(C)n(C)c1C,-8.26%,
CCOc1cc(C(=O)Nc2nnc3n2CCS3)cc(OCC)c1OCC,8.04%,
O=C1NC(=O)N(Cc2ccco2)C(=O)/C1=C\c1ccc(-c2ccc(F)cc2)o1,,11.2 µM (active)
C=CCNC(=O)/C(=C\c1cccc([N+](=O)[O-])c1)NC(=O)c1ccccc1,-3.16%,
Cc1cc(N2CCOCC2)nc2ccc(NC(=S)N3CCN(Cc4ccccc4)CC3)cc12,0.208%,
CCc1ccc(NC(=O)CCCc2nnc3n(CCCOC)c(=O)c4sccc4n23)cc1,1.38%,
COc1ccc(C)cc1NC(=O)CN1c2cccc3cccc(c23)S1(=O)=O,-12.4%,
Cc1ccccc1CN1C[C@@H]2C[C@@H](c3cn(C)nc3-c3ccccc3)N3CCC[C@@]23C1=O,,7.94 µM (active)
CC(C)CN1CCNC(=O)C1CC(=O)N(C)CC1CCOCC1 (stereo unspecified),-22.3% [at 57.1 µM],
CCc1cccc(CC)c1NC(=S)NCc1ccc2[nH]c(C)cc2c1,4.53%,
CSc1ncccc1C(=O)Nc1ccc(C)cn1,3.44%,

SMILES,"activity change, negative = inhibition",Potency
N=C1C(c2nc3ccccc3[nH]2)=C(O)CN1NC(=O)c1c[nH]c2ccccc12,-7.22%,
CCOc1ccc(NC(=O)c2cc(S(=O)(=O)N3CCCC3)c[nH]2)cc1,1.37%,
Cc1cc(C(=O)COC(=O)CNC(=O)c2ccc(F)cc2)c(C)n1Cc1ccco1,-4.25%,
O=C(O)CCCn1c(=O)c2cccn2c2ccc(F)cc21,-2.82%,
COc1ccccc1OCCNC(=O)c1cc([N+](=O)[O-])cc([N+](=O)[O-])c1,-14.8%,
O=C(NC1CCCCC1)c1ccc(Cn2c(SCc3ccccc3)nc3cccnc32)cc1,3.32%,
COc1ccc(CCNC(=O)C(Sc2ccccn2)c2ccccc2)cc1OC (stereo unspecified),2.91%,
COc1ccc(C2CC(c3ccc(C)cc3)Nc3ncnn32)cc1 (stereo unspecified),7.07%,
C=CCn1c(SCc2csc(C)n2)nc2scc(-c3ccc(C)o3)c2c1=O,,7.94 µM (active)
COc1cccc(C2C(C(=O)Nc3ccc(C)cc3C)=C(C)Nc3c(C(=O)Nc4ccccc4)cnn32)c1 (stereo unspecified),-6.99%,
Clc1ccccc1CSc1nncn2c1cc1occc12,-12.1%,
Cc1ccc(OCC(=O)c2cc(C)n(Cc3ccco3)c2C)c([N+](=O)[O-])n1,,35.5 µM (active)
CC(C)CN(CC(C)C)C(=O)CN1c2cccc3cccc(c23)S1(=O)=O,-11.9%,
CCOC(=O)C(C(=O)OCC)C(C#N)c1ccccc1 (stereo unspecified),-0.421%,
C=Cc1ccc(Cn2c(C(=O)O)c(CNC3CCCC3)c3ccc(C)cc32)cc1,-1.48%,
COc1ccc(CCNC(=O)C(=O)NCC(c2ccco2)S(=O)(=O)c2cccs2)cc1OC (stereo unspecified),,3.55 µM (active)
O=S(=O)(NCC(c1ccco1)N1CCOCC1)c1cc(F)ccc1F (stereo unspecified),-10%,
O=C(CCS(=O)(=O)c1cc(Br)cc2c1N(C(=O)C1CC1)CC2)Nc1ccc(C(F)(F)F)cc1,-5.59%,
COc1cc(Cl)ccc1Nc1ncc(C(=O)N2CCN(c3ccccc3OC)CC2)c2ccccc12,8.24%,
Cc1ccc(CNC(=O)C(=O)c2cn(CC(=O)N3CCCC3)c3ccccc23)cc1,-1.65%,
CCOC(=O)c1sc(NC(=O)CCN2CCOCC2)c(C(=O)OCC)c1C,-3.18%,
CCCC[C@]12Cc3cc(OC)c(OC)cc3C(O1)C1=C(CC3(CCCCC3)OC1=O)O2,,11.2 µM (active)
O=C(CNS(=O)(=O)c1cccs1)N1CCN(c2ccccc2Cl)CC1,-8.44%,
